The supplement of paper PMC13380429
Where a name gives a salt, the structure may show the parent alone.

System: Vero E6 infected with SARS-CoV-2
Assay: inhibition of SARS-CoV-2 cytopathic effect; higher = more antiviral protection, active = above 15
Conditions: 48 h

Measured: inhibition of SARS-CoV-2 cytopathic effect

CCCCCCCCCCCCCCCc1cccc(OCC(=O)NCCO)c1
inactive: 1 nM -0.98% | 8.33 nM -2.66% | 100 nM -0.69% | 833.33 nM 1.46% | 10000 nM -1.78%

C[N+](C)(C)CCOP(=O)(O)OC[C@H](O)CO [choline-alfoscerate]
inactive: 1 nM -1.69% | 8.33 nM -1.94% | 100 nM -3.48% | 833.33 nM -1.31% | 10000 nM -2.46%

O=C(O)CCC(=O)O [succinic-acid]
inactive: 1 nM -0.06% | 8.33 nM -1.83% | 100 nM -1.13% | 833.33 nM -0.66% | 10000 nM 2.3%

O=C(O)CCNC(=O)c1ccccc1 [betamipron]
inactive: 1 nM -2.23% | 8.33 nM -0.21% | 100 nM 0.07% | 833.33 nM -1.91% | 10000 nM -2.18%

Cc1cc(O)c2c(c1)C(=O)c1cc(O)cc(O)c1C2=O [emodin]
inactive: 1 nM -1.74% | 8.33 nM 0.93% | 100 nM -1.79% | 833.33 nM 1.29% | 10000 nM 2.24%

CNCCc1cnc[nH]1 [N-alpha-methylhistamine-dihydrochloride]
inactive: 1 nM 0.16% | 8.33 nM 2.71% | 100 nM 2.12% | 833.33 nM -0.59% | 10000 nM 1.37%

N[C@@H](Cc1cc(-c2ccc(Cl)cc2Cl)cc(CP(=O)(O)O)c1O)C(=O)O
inactive: 1 nM 0.73% | 8.33 nM 2.24% | 100 nM 2.7% | 833.33 nM 2.63% | 10000 nM 2.27%

CC/C(=C(/CC)c1ccc(OP(=O)(O)O)cc1)c1ccc(OP(=O)(O)O)cc1 [fosfestrol]
inactive: 1 nM -0.34% | 8.33 nM 2.21% | 100 nM -0.95% | 833.33 nM 0.3% | 10000 nM -0.17%
